A word on the inhibition: it is the relative decrease from the control value, in per cent.

For 96 compounds, inhibition results are on record in PubChem BioAssay AID2315 (National Center for Advancing Translational Sciences (NCATS), 2010).

Hit rate of the full screen: of about 290,000 compounds, about 27,000 (9.3%) were called active. This excerpt belongs to a sample that is enriched for actives. Values without a mark were called inactive. No stated cut-off is given here; in the data, active means inhibition mostly above about 28% (no sharp cut-off); inactive means mostly below about 43%.

The nature of the test: A qHTS for Small Molecule Inhibitors of Shiga Toxin. Further: 0% is about no effect. The note with it: Vero cells, Shiga toxin protein synthesis inhibition reporter; at 38.7 µM, active compounds read high. (qHTS replaces the single test concentration by a dilution series.)
Take `COC(=O)C1CCN(C(=O)c2ccc3oc(Cc4ccc(Cl)cc4)nc3c2)CC1`: the inhibition was -23.6%. For `COc1ccc(C2NC(=O)c3ccccc3N2)cc1` (stereo unspecified), the inhibition was 62.6% (active). `O=c1c(Cl)c(NC2CC2)cnn1-c1ccccc1`: the inhibition is 107%.

For `Cc1ccc(OCC(=O)c2cc(C)n(Cc3ccco3)c2C)c([N+](=O)[O-])n1`, the inhibition is 50.3% (active). `COc1ccc(Nc2nc(-c3cccnc3)nc3ccccc23)cn1`: the inhibition is -3.47%. The value for `Cc1nn(Cc2ccc(Cl)cc2)c(Cl)c1/C=N/NC(=O)c1cccnc1` was -8.32%; that for `COc1ccc(C(=O)NC2CCN(C(=S)Nc3ccccc3)CC2)cc1` was -2.02%; that for `O=C(COC(=O)c1cccc(Br)c1)Nc1cccc2c1C(=O)c1ccccc1C2=O` was 31.4% (active). As to `O=C(Cc1cccs1)NCc1cccc(C(F)(F)F)c1`, the inhibition is 61.9% (active). In the case of `Cc1ccc(C(=O)Nc2nnc(C3=COCCO3)o2)cc1C`, the inhibition was 12.4%.

With `CN1CCN(CCNC(=O)Nc2ccccc2[N+](=O)[O-])CC1`, the inhibition was 24.3%. Regarding `COc1cccc(OCCOc2cccc(/C=N/n3cnnc3)c2)c1`, the inhibition is 41.7% (active). Turning to `NC(=O)N/N=C\c1cccs1`, the inhibition is 17.5%. In the case of `O=C(O)c1[nH]c2ccccc2c1C(c1cccc(O)c1)c1c(C(=O)O)[nH]c2ccccc12`, the inhibition was -5.15%. Consider `Cc1ccccc1OCC(=O)Nc1ccc(S(=O)(=O)N2CCOCC2)cc1`, for which the inhibition was -7.1%. In the case of `CC(=O)Nc1ccc(NC(=O)C2CCCN2S(=O)(=O)c2cccc(C(F)(F)F)c2)cc1` (stereo unspecified), the inhibition was -1.36%. The value for `CNC(=O)[C@]1(C(F)(F)F)C[C@H](CCc2ccccc2)CCCO1` was 32.4%; that for `O=C(N/N=C/c1ccco1)c1ccc(NC(=O)C2CC2)cc1` was -2.21%. Regarding `O=[N+]([O-])c1ccc2nc(-c3ccccn3)[nH]c2c1`, the inhibition is 102% (active).

Take `CN1CCN(Cc2ccc(OC(F)(F)F)cc2)CC1`: the inhibition is -16.1%. The value for `Cc1cccc(CSc2nnc(NC(=O)CSc3nnc(C)s3)s2)c1` was -22%; that for `Cc1nnc2n1N=C(c1ccccc1)CS2` was -5.72%. The figure for `Cc1ccnc(NC(=O)c2ccco2)n1` is 24.9%; for `Nc1nonc1-n1nnc(C(=O)N/N=C/c2ccc(Cl)cc2)c1-c1ccc2c(c1)OCO2` it is -3.05%.

As to `O=C(CCS(=O)(=O)Cc1ccccc1)Nc1ccc2c(c1)OCCO2`, the inhibition was -14.4%. The figure for `CCOC(=O)N1CCN(C(=O)C(=O)Nc2sc3c(c2C#N)CC(C)(C)OC3)CC1` is -6.06%.

For `O=C1CCN(Cc2ccccc2)CCN1[C@H](CSc1ccccc1)c1ccccc1`, the inhibition was 11%. The figure for `NS(=O)(=O)c1ccc(NC(=S)NC(=O)c2cccc(Br)c2)cc1` is 4.4%; for `S=C(NCc1ccco1)NCc1ccccc1Cl` it is 12.9%; for `CC(=N\NC(=O)c1cc(Br)ccc1O)/C(=N/O)C(=O)Nc1ccccc1` it is 27.5%. The value for `CCOCCCNC(=O)c1ccc(CS(=O)(=O)c2cccc(C(F)(F)F)c2)o1` was 21.3%.

Turning to `CCOC(=O)C(Cc1ccc(N)cc1)N1C(=O)c2ccccc2C1=O` (stereo unspecified), the inhibition is 7.65%. The value for `COc1ccc(CC(=O)Nc2c(C(N)=O)oc3ccccc23)cc1` was 9.35%; that for `CCn1nc(C)c(CNC(=O)C2CCC(=O)N(Cc3cccc(F)c3)C2)c1C` (stereo unspecified) was -13.2%. As to `COC(=O)c1ccc(NC(=O)c2ccccc2NS(=O)(=O)c2ccccc2)cc1`, the inhibition is 5.81%. On to `O=C(c1cccnc1)N1CCN(S(=O)(=O)c2cccs2)CC1`, for which the inhibition is -10.5%. For the compound `COc1ccccc1CCNC(=O)c1cnccn1`, the inhibition is 10.7%. Regarding `C=CCn1c(SCc2ccc(C(=O)NCCO)cc2)nc2ccccc2c1=O`, the inhibition is -5.58%. As to `O=C(CN1CCN(S(=O)(=O)/C=C/c2ccccc2)CC1)Nc1ccc(N2CCOCC2)cc1`, the inhibition was -7.43%.

As to `CCOCCOC(=O)C(C)Oc1ccc(Oc2ncc(C(F)(F)F)cc2Cl)cc1` (stereo unspecified), the inhibition is -6.29%. In the case of `CC(C)(C)NCc1cc(Br)ccc1OC1CCCC1`, the inhibition is -3.59%. Take `O=C(NCCc1c[nH]c2ccccc12)c1cccc(Br)c1`: the inhibition is 22.8%. The figure for `COc1cc(NC(=O)NCC2CCN(Cc3ccc(C)cc3)CC2)cc(OC)c1OC` is 19.7%; for `COc1cccc(/C=C(/CC(=O)Nc2ccc(N3CCOCC3)cc2)c2nc3ccccc3s2)c1` it is 90.3% (active). With `COc1ccc(N(CC(=O)Nc2cc(OC)ccc2OC)S(=O)(=O)c2c(C)noc2C)cc1`, the inhibition was -2.51%. The value for `Cc1cccc(-n2c(O)c(C=Nc3ccccc3N)c(=O)[nH]c2=O)c1` was 57% (active); that for `O=C(Nc1cccc2ccccc12)N1CCC2(CC1)OCCO2` was 54.5% (active); that for `CCCCNC(=S)NNC(=O)c1cc(C)on1` was 6.4%. On to `COc1cccc(OC)c1C(=O)N1CCN(Cc2cccnc2)CC1`, for which the inhibition is 11.9%. Take `Cc1ccc(S(=O)(=O)Cc2cc(-c3ccc(Cl)cc3)no2)cc1`: the inhibition was 8.79%. With `CN1CCN(NC(=O)c2ccc(S(=O)(=O)N3CCCCCC3)cc2)CC1`, the inhibition was -4.86%. Turning to `COc1ccc(C(=O)COC(=O)c2ccc3ccccc3n2)cc1`, the inhibition is 28.4%. Turning to `Cc1c(NC(=O)c2cccnc2)c(=O)n(-c2ccccc2)n1C`, the inhibition was 12.2%. On to `CC(C)(C)c1ccc(OC(=O)N2CCCCC2)cc1`, for which the inhibition was 104% (active). The figure for `CN(Cc1cc2cc(F)ccc2[nH]1)Cc1nc(-c2cnccn2)no1` is -4.61%; for `O=C1CN(C(=O)c2cc(F)cc(F)c2)c2ccccc2N1` it is -2.51%; for `CN(c1ccc(C(=O)N2CCc3ccccc3C2)cc1)S(C)(=O)=O` it is 52.2% (active). The value for `Cc1ccc(Cn2c(C)nc3c(c2=O)c2nc4ccccc4nc2n3Cc2ccco2)cc1` was 12.7%; that for `Cc1ccc(C)c(CN2CCC(CNC(=O)Nc3ccc(C)c(F)c3)CC2)c1` was 9.21%. For `Clc1ccc(Cc2nnc(-c3cccs3)o2)cc1`, the inhibition was 12.1%. With `COc1ccc(CCOC(=O)CNC(=O)c2ccc(Cl)cc2Cl)cc1`, the inhibition was 7.31%. The figure for `CCN(CC)CCN(C(=O)c1ccc(N2C(=O)CCC2=O)cc1)c1nc2cc3c(cc2s1)OCO3` is 29.6%. The figure for `Cc1ccc(N(C(=O)Cc2cccs2)C(C(=O)NCC2CCCO2)c2ccncc2)cc1` (stereo unspecified) is 59.4% (active).

Regarding `O=C(NC1CC1)c1ccc(-c2ccccc2)cc1`, the inhibition is 97.2% (active). On to `C=C1CCN(C(CC(C)C)C(=O)NCc2cc(OC)c(OC)c(OC)c2)S(=O)(=O)c2ccccc21` (stereo unspecified), for which the inhibition was -0.34%. The figure for `Cc1cccc(C)c1OC(=O)CSc1nnc(-c2ccccc2)o1` is -1.97%; for `O=C(COC(=O)c1n[nH]c2ccccc12)NCc1ccccc1` it is -4.54%.

With `COc1ccc2c(c1)C(c1cccs1)=NNC(c1cccnc1)=N2`, the inhibition is 39.6%. The value for `Cc1[nH]c2ccccc2c1C(=O)CN1CC(C)CC(C)C1` (stereo unspecified) was -6.33%; that for `CCN(CC)CCn1c(/N=C/c2cc(Br)ccc2O)nc2ccccc21` was 26.3%. For `Cc1cccc(-c2noc(CCC(=O)NC3CCCC3)n2)c1`, the inhibition is 24.9%. For `COc1ccc(NC(=O)C2COc3ccccc3O2)cc1` (stereo unspecified), the inhibition is 70.7% (active). As for `CCOc1ccccc1NC(=S)N1CCN(c2cccc(C)c2C)CC1`, the inhibition was -4.41%. For the compound `CCOC(=O)C1CCN(S(=O)(=O)c2ccc3c(c2)N(C)C(=O)CC(=O)N3C)CC1`, the inhibition was -0.654%.

With `CCN(CC(=O)NCC(=O)Nc1cccc(C)c1C)Cc1ccccc1`, the inhibition was -9.33%. On to `CCS(=O)(=O)Nc1ccc(C2=NN(C(C)=O)C(c3cccs3)C2)cc1` (stereo unspecified), for which the inhibition is 12.4%. For the compound `O=C(Cn1c(=S)nc2ccccn21)N1CCc2ccccc2C1`, the inhibition was 38.4%. With `Cc1ccc2c(c1)N(C(=O)CCC(=O)NCc1cccnc1)CCO2`, the inhibition was 3.18%.

Turning to `Cc1cnc(NC(=O)CSc2c(Cl)cccc2Cl)s1`, the inhibition was 24.3%. The value for `COc1cccc(OCc2cc(C(=O)N3CCN(C(=O)c4ccco4)CC3)no2)c1` was 64.7% (active). For the compound `COc1ccc(NC(=O)NN2CCN(C)CC2)c(OC)c1`, the inhibition is -17.8%. In the case of `COc1ccccc1OCC(=O)O/N=C(\N)c1ccccn1`, the inhibition is 55.8% (active). The value for `O=C(c1cn(-c2ccccc2)nc1-c1cccnc1)N1CCCCC1` was -13.3%. The value for `N/C(=N\OC(=O)COc1ccc([N+](=O)[O-])cc1)c1ccc(Br)cc1` was 2.73%; that for `CCCOc1ccc(C2=CSC3=NCCN23)cc1Cl` was -7.6%; that for `CCOC(=O)N/N=C/c1cn(Cc2ccccc2Cl)c2ccccc12` was 20.2%. With `CCCN1C2CCCC1CC(NC(=O)c1cccc(OC)c1)C2` (stereo unspecified), the inhibition is 12.9%. In the case of `COc1ccc(C(CNC(=O)c2cc3c(s2)CCCC3)N2CCOCC2)cc1` (stereo unspecified), the inhibition was -16.3%. For `COc1ccc(-c2c(NC(=O)c3ccco3)oc3ccc(Cl)cc3c2=O)cc1`, the inhibition is -2.04%. The figure for `O=S(=O)(Nc1ccccc1Br)c1cccs1` is 6.38%.

For `Cc1ccc(-c2nc(CS(=O)(=O)CC(=O)NCc3ccc4c(c3)OCO4)c(C)o2)cc1`, the inhibition is -3.19%. For the compound `O=C(O)CSCc1nc2ccccc2s1`, the inhibition was 49.5%. `O=C(Cc1c(F)cccc1Cl)Nc1ncc([N+](=O)[O-])s1`: the inhibition was 75.5% (active).

Regarding `C=CCn1c(SCC(=O)NC)nnc1C12CC3CC(CC(C3)C1)C2`, the inhibition was 13.7%. As to `CC1=NN(c2ccccc2)C(=O)C1C(=O)c1ccc([N+](=O)[O-])cc1` (stereo unspecified), the inhibition is 27.4%. Turning to `N#Cc1ccc(/C=C2\CCn3c2nc2cc(C(=O)O)ccc2c3=O)cc1`, the inhibition is -9.62%.
